These results are taken from PubChem BioAssay (NCI).

Structures are written as SMILES. This is part of a sample that, as a whole, favours compounds with a hit. Of some 83,000 tested, about 20% had one in any assay.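 Negative percent growth values reflect cell death: -40 means 40% of the cells present at the start died, and -100 means all died.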 A number with no mark means an inactive call. The source made the active and inactive calls. The calls were made as follows: active = growth percent below 10; inactive = the rest.

In the assay the test system is HCT-15 colon. Nature of the assay: NCI-60 one-dose screen, 48 h (100 = growth as untreated, 0 = no growth, -100 = all killed). The following applies: 10 µM unless noted.
In the case of `COc1cc(C2CC(=O)Nc3c2cnn3C)cc(OC)c1OC` (stereo not drawn), the growth is 107%.
The figure for `C=C(c1ccc(C(=O)NCCCn2ccnc2)cc1)c1cc2c(cc1C)C(C)(C)CCC2(C)C` is 21.1%; for `Nc1c(Br)cc2c(c1Br)Cc1cc(Cl)ccc1-2` it is 109%.
The figure for `CCCCCCCCCCCCNC(=O)N[C@H](C(=O)N[C@H]1/C=C/CCNC(=O)/C=C/[C@H](C)NC1=O)C(C)C` is 27.9%; for `C=C(C)[C@@H]1CC[C@]2(C(=O)NS(=O)(=O)c3ccccc3)CC[C@]3(C)[C@H](CC[C@@H]4[C@@]5(C)CC[C@H](OC(=O)NS(=O)(=O)c6ccccc6)C(C)(C)[C@@H]5CC[C@]43C)[C@@H]12` it is 5.41% (active).
Under `FC(F)(F)c1cc(-c2nnc3n2N=C(Cl)CS3)cc(C(F)(F)F)c1` stands 96.8%; under `Cc1cc(-c2ccccc2)on1`, 101%.
Regarding `CNC(=O)c1c(NC(=O)c2cccc(C(F)(F)F)c2)sc2c1CCC(=O)C2`, the growth is -37% (active).
As for `COc1ccccc1/C=C/C(=O)CCC(=O)O`, the growth is 113%.
With `NNc1ccc(S(N)(=O)=O)cc1`, the growth is 110%.
Consider `CCc1c(C)c2ccc(O)c(-c3cc(-c4ccccc4)c(C#N)c(=O)[nH]3)c2oc1=O`, for which the growth is 96.5%.
The figure for `O=C1OCC2=C1C(c1ccccc1)c1cc3c(cc1N2CCO)OCO3` (stereo not drawn) is 24%; for `CCCCCCCCCCCCNC(=O)N[C@H](C(=O)N[C@H]1/C=C/OCCNC(=O)/C=C/[C@H](C(C)C)NC1=O)C(C)C` it is 117%; for `COc1ccc(-n2nc(C(=O)Nc3ccc(F)cc3)nc2-c2cc(OC)c(OC)c(OC)c2)cc1` it is 82.2%.
The figure for `COc1ccc2c(c1)OC1=C(C(=O)OC1)C2c1cc(OC)c2c(c1)OCCO2` (stereo not drawn) is 12.8%; for `O=S1(=O)NCCN1CCNc1nccc(-c2c(-c3cccc(O)c3)nc3sccn23)n1` it is 127%; for `O=C(CC(=O)C(F)(F)C(F)(F)C(F)(F)F)c1cc2ccccc2o1` it is 108%.
The figure for `Clc1cc2nc(-c3ccccc3)c(-c3ccccc3)nc2cc1Cl` is 88.7%; for `CC(C)(C)c1ccc(C(=O)Nc2sc3cc(O)ccc3c2C(N)=O)cc1` it is 43.9%; for `CC1=CCC2C1CC=C(C)C(CC[C@H]1[C@@](C)(O)CCC3OC(C)(C)[C@H](OC(=O)c4ccccc4)CC[C@@]31C)C2(C)C` (stereo partly drawn) it is 81.9%.
In the case of `CC(=O)C1CCC2C3CC(C)=C4CC(O)CCC4(C)C3CCC12C` (stereo not drawn), the growth is 100%.
Under `CCCCCCCCCCCCCC` stands 106%.
Take `CCN(CCC#N)c1ccccc1`: the growth is 108%.
Regarding `O=S1(=O)NCCCN1CCNc1nccc(-c2c(-c3cccc(O)c3)nc3sccn23)n1`, the growth was 95.5%.
Under `COc1ccc(-c2conc2-n2nc(-c3ccccc3)nc2-c2ccccc2)cc1` stands 107%; under `COc1ccccc1CNCCCN1C(=O)c2ccc3c4c(ccc(c24)C1=O)C(=O)N(CCCCNCCCN)C3=O`, 74.6%.
The figure for `Cc1ccc(C(=O)CC(=O)C(F)(F)C(F)(F)C(F)(F)F)s1` is 105%.
The figure for `O=C1CCCN1C(O)CCN(Cc1ccccc1)Cc1ccc(Cl)cc1` (stereo not drawn) is 125%; for `Nc1c(N)c2ccccc2c2ccccc12` it is 111%.
For `CCOC(=O)C1=C(C)NC(=S)NC1c1ccccc1` (stereo not drawn), the growth was 104%.
Under `CCOC(=O)C1=C(C(=O)OCC)N(c2cc(OC)c(OC)c(OC)c2)C(N)=C(C#N)C1c1cc(=O)[nH]c2ccccc12` (stereo not drawn) stands 106%; under `CC(=O)Nc1ccc(/C=N/N2CCCCCC2)cc1`, 102%.
Under `CCOC(=O)c1cnc(SCC)nc1SC#N` stands 63.3%.
The figure for `COc1cc(OC)c(C(=O)/C=C/c2cccc(OC(C)=O)c2)cc1CC=C(C)C` is 55%.
Regarding `COc1cc2ccc(C(C)=O)cc2cc1OC`, the growth is 97.3%.
The figure for `CN1CCCN(CCNc2nccc(-c3c(-c4cccc(O)c4)nc4sccn34)n2)S1(=O)=O` is 33.7%; for `CCN(CC)c1ccc(/C=C2/NC(=O)NC2=O)cc1` it is 36.6%; for `CCOC(=O)c1ccc2c(c1)[n+](=O)c(C(=O)c1ccc3ccccc3c1)c(C(F)(F)F)n2[O-]` it is -96.1% (active).
